This is one part of a sample in which hits are shown more often than they occur.
GALK inh – qHTS Assay for Inhibitors of Human Galactokinase (GALK): NCGC Sytravon Library Screen | P51570 | recombinant GALK, Kinase-Glo ATP luminescence, 1 h | Potency, µM (highest dose often 57.5 µM), for the others: top-dose activity, negative = inhibition, most hits filed as inhibitors | 44,000 tested, under 10 active | AID 1347072, 2019;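 note: plate controls were full GALK reaction for no effect and reaction lacking GALK for full effect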
Target sequence (P51570 whole entry, looked up): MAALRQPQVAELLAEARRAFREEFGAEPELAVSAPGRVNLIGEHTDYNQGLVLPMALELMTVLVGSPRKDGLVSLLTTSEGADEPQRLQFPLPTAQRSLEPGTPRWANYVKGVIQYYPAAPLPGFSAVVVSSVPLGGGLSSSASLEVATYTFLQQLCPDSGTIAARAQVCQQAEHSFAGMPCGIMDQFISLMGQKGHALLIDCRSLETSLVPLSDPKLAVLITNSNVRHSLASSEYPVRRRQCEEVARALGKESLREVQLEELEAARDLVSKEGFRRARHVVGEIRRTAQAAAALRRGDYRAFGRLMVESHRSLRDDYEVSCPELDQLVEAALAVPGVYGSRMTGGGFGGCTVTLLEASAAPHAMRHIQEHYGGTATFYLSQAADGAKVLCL
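Human GALK (5 nM) was incubated with 35 uM ATP and 100 uM galactose in 20 mM HEPES pH 8.0 with MgCl2, NaCl, DTT and BSA for 1 h at room temperature. Remaining ATP was measured by Kinase-Glo Plus luminescence.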
NTMT1 inh – Primary qHTS for Inhibitors of N-terminal methyltransferase 1 (NTMT1): MTaseGlo Assay | actives 2.5% (n = 59,000) | NTMT1 MTase-Glo SAH luminescence, purified enzyme | Potency, µM (series often up to 114 µM), without a hit: top-dose activity change, negative = inhibition, most hits filed as inhibitors | N-terminal Xaa-Pro-Lys N-methyltransferase 1 (Homo sapiens), Q9BV86;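 note: potency is the fitted concentration of half-maximal effect; plate controls were DMSO vehicle for no effect and no enzyme for full effect; nearly all actives have a fitted effect of over 65% in size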
Target sequence (Q9BV86 whole entry, looked up): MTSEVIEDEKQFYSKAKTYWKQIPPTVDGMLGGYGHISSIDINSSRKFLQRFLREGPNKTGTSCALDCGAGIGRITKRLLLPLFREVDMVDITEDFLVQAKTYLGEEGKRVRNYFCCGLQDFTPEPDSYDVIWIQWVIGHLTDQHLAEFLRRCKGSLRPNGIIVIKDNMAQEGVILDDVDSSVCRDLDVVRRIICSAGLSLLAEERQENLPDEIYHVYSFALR
FH mod – Identification of activators of human fumarate hydratase by quantitative high-throughput screening | Fumarate hydratase, mitochondrial (Homo sapiens), P07954 | FH coupled MDH/diaphorase resazurin fluorescence, 15 min | Potency, µM (highest dose often 79.9 µM), for the others: at the top dose activity change, negative = inhibition, most hits filed as inhibitors | actives 0.22% (n = 54,000); note: potency is the fitted concentration of half-maximal effect; % is set by controls: 0 for no effect and ±100 for the full control effect; the screen sought activators but most active calls are inhibition curves; nearly all actives have a fitted effect of over 45% in size
PTAP-TSG101 blk – qHTS Validation Assay for Inhibitors of HIV-1 Budding by Blocking the Interaction of PTAP/TSG101: Sytravon Library Screen. Fluorescence polarization, FITC-PTAP peptide/Tsg101, 20 min. Potency, µM (series often up to 115 µM), hits mostly inhibitors. 44,000 tested, under 10 active. AID 1347069, 2019; note: potency is the fitted concentration of half-maximal effect; 0% is about no effect
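Fluorescence polarization binding of Tsg101 binding domain (10 uM final) to FITC-labeled PTAP-motif peptide (50 nM final) in HEPES pH 7.5/NaCl/Tween 20/EDTA/TCEP buffer; 20 min at r.t. Actives by curve class, <25 µM, efficacy <60% inhibition.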
B2AR arrestin ag – qHTS assay of beta-arrestin-biased ligands of beta2-adrenergic receptor: NCGC Sytravon Library Screen. Beta-2 adrenergic receptor (Homo sapiens), P07550. HTLA Tango cells, beta-arrestin recruitment, luciferase luminescence, 18 h. Potency, µM (titrated, usually from 46.1 µM), actives largely listed as activators. AID 1347077, 2019. 44,000 tested, under 10 active;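 note: potency is the fitted concentration of half-maximal effect; 0% = DMSO and full agonism = EC100 isoproterenol or metaproterenol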
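Tango cell line, 1% FBS DMEM; cpd titration up to 46 microM; 18 hr, 37 degrees C, 5% CO2. Luciferin/ATP substrate mix added, 15 min RT, luminescence. %Activity, CRC fitting, curve-class categorization.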
GALC G270D up – A Novel Cell-Based Assay to Identify Small Molecules for B -Galactocerebrosidase | 145M-Twi-hGALC-G270D cells (Twitcher mouse brain line with human GALC G270D), HMU-beta-Gal fluorescence, 48 h | Potency, µM (doses to about 57.5 µM), most hits filed as activators | actives 0.1% (n = 45,000); note: potency is the fitted concentration of half-maximal effect; 0% is about no effect; nearly all actives have a fitted effect of over 65% in size
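Fluorescence readout: HMU-β-gal cleavage by mutant GALC (0.1 mM final, citrate/phosphate pH 5.2 with 1 mg/mL taurocholate), stopped with carbonate/bicarbonate plus Triton X-100. Cells: murine Twitcher 145M-Twi expressing human G270D GALC; qHTS for activators.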
Active calls of the source: *; i = inactive; u = inconclusive; x = no result given; ! = not active in a repeat; [ ] = remark or other dose. Calls come from the whole dose curve; as a rule, active = well fitted curve in the direction sought with a large enough effect; inconclusive = small, poorly fitted or top-dose-only effect, or another doubt; inactive = no such curve, though single readings can be large; an effect the other way counts as inactive or inconclusive.

SMILES	GALK inh	NTMT1 inh	FH mod	PTAP-TSG101 blk	B2AR arrestin ag	GALC G270D up
O=C(O)[C@H](Cc1ccccc1)Oc1ccc(-c2ccccc2)cc1	x	5%[57.5 µM]	1%	x	x	x
CN1CC2CN(c3ccc4oc5ccccc5c(=O)c4c3)CC2C1 (stereo unspecified)	x	-1%[29.8 µM]	1%[53.3 µM]	x	x	x
CO[C@H]1/C=C/[C@@](C)(O)/C=C/C(=O)O[C@H](C)[C@@H](C)CC/C=C/1C	x	u	-10%[53.3 µM]	x	x	x
Cc1[nH]c(/C=C2\C(=O)Nc3ccc(S(=O)(=O)N(C)c4cccc(Cl)c4)cc32)c(C)c1C(=O)N1CCN(C)CC1	x	-15%	-11%	x	x	x
CC(=O)N1c2ccc(S(=O)(=O)N3CCN(c4cccc(Cl)c4)CC3)cc2CC1C (stereo unspecified)	0%	-16%	-14%	i	i	i
c1ccc(Cn2c(-c3ccc(OCC(C4CCNCC4)n4c(-c5ccccc5)nc5ccccc54)cc3)nc3ccccc32)cc1 (stereo unspecified)	x	28µM*	5%	x	x	x
Cc1ccc(OCCn2c(CCNC(=O)/C=C/c3ccccc3)nc3ccccc32)cc1	x	0%	x	x	x	x
CN(C(=O)Nc1cn(C)c(=O)c2ccccc12)c1ccccc1	-2%	-3%	35µM*[activator]	i	i	i
Cc1ccc(NS(=O)(=O)c2cccc(C#N)c2)c2[nH]cc(C#N)c12	x	13%	x	x	x	x
CN(CCOc1ccc(C[C@H](Nc2ccccc2C(=O)c2ccccc2)C(=O)O)cc1)c1ccccn1	x	79µM*!	x	x	x	x
O=C(c1cc2ccc3cccnc3c2[nH]1)N1CCCCC1	6%	40µM*	5%	i	i	i
CCOC(=O)c1ccc(NC(=O)CSc2nnc(CNC(=O)c3ccc(OC)cc3)n2CC)cc1	-2%	79µM*	-3%	i	i	i
CC(C)(C)Oc1ccc(OCC2Cc3ccccc3CN2C(=O)c2cccc3ccccc23)cc1 (stereo unspecified)	x	-2%[57.5 µM]	-20%	x	x	x
O=S(=O)(c1cccc2c(Cl)cccc12)N1CCCNCC1	x	u	-1%	x	x	x
COc1ccc(-c2cc(=O)c3c(O)cc(O[C@@H]4O[C@H](CO[C@@H]5O[C@@H](C)[C@H](O)[C@@H](O)[C@@H]5O)[C@@H](O)[C@H](O)[C@@H]4O)cc3o2)cc1O	x	16%[57.5 µM]	-6%[53.3 µM]	x	x	x
NC(=O)c1c(OCc2c(F)cc(Br)cc2F)nsc1NC(=O)NCCCCN1CCCC1	x	30µM*!	25%	x	x	x
COC(=O)c1ccccc1NC(=O)c1ccccc1OC(F)F	x	-1%	x	x	x	x
COc1ccc(N2CCN(CCCNC(=O)c3ccc4nc(N5CCCCC5)sc4c3)CC2)cc1	0%	22µM*	-13%	i	i	i
C(#Cc1nc2ncccc2nc1OCCN1CCCC1)c1ccccc1	x	u	-2%	x	x	x
CCCCCCOC(=O)N=C(N)c1ccc(NCc2nc3cc(C(=O)N(CCC(=O)OCC)c4ccccn4)ccc3n2C)cc1	x	-28%[57.5 µM]	-7%[53.3 µM]	x	x	x
Cc1ccc(S(=O)(=O)Nc2cnccc2C(=O)Nc2nc(-c3ccccc3F)cs2)cc1	x	-19%	x	x	x	x
COc1ccc(C(CC(=O)Nc2ccc(F)c(Cl)c2)N2Cc3ccccc3C2=O)cc1OC (stereo unspecified)	2%	89µM*	u	i	i	i
O=C(Nc1ccc(N2CCN(c3ccc(F)cc3)CC2)c(C(=O)O)c1)c1cccs1	-7%	89µM*	-12%	i	i	i
O=c1c2ccccc2nc2sc(Nc3ccc4c(c3)CNC4)nn12	x	50µM*	x	x	x	x
CCc1nn(CCO)c(CC)c1Oc1cc(C#N)cc(C#N)c1	x	0%[57.5 µM]	-2%	x	x	x
SMILES	GALK inh	NTMT1 inh	FH mod	PTAP-TSG101 blk	B2AR arrestin ag	GALC G270D up
CCOC(=O)C1CCN(S(=O)(=O)c2cc(-c3cc(C)no3)ccc2OC)CC1	-1%	89µM*	-14%	i	i	i
CN1CCc2cccc3c2C1Cc1ccc(O)c(O)c1-3 (stereo unspecified)	x	x	14µM*	x	x	x
Cc1c(C)n(Cc2ccccc2)c2ccc(C(=O)NCc3ccc(OC(C)C)cc3)cc12	-1%	-5%	-18%	i	i	i
Cc1ccccc1CN1C(=O)c2ccccc2Sc2ccc(C(=O)O)cc21	4%	8%	-19%	i	i	i
Clc1ccc2c(c1)NC(c1ccncc1)=NC(c1cccs1)=N2	3%	u	-9%	i	i	i
CC(=O)OC[C@]12[C@H](OC(C)=O)[C@H](OC(=O)c3ccccc3)[C@@H]3[C@@H](OC(C)=O)[C@]1(OC3(C)C)[C@H](C)C[C@H](OC(=O)c1ccccc1)[C@@H]2OC(=O)c1ccccc1	x	8%[12.6 µM]	-6%[20.6 µM]	x	x	x
O=C(Nc1ncc([N+](=O)[O-])s1)c1cccs1	x	40µM*	0%[53.3 µM]	x	x	i
COc1ccc(OC)c(CCNC(=O)C(C)n2nc(C)c3c(C)n(-c4ccc(C)cc4)nc3c2=O)c1 (stereo unspecified)	-1%	89µM*	-12%	i	i	i
Cc1ccc(S(=O)(=O)Nc2nc3n(n2)C(c2ccc(Cl)cc2)C=C(c2ccccc2)N3)cc1 (stereo unspecified)	4%	35µM*	u	i	i	i
CCC(C)n1c(=N)c(C(=O)NC2CCCC2)cc2c(=O)n3ccccc3nc21 (stereo unspecified)	-1%	-3%	-2%	i	i	10µM*
CCC(=O)N1CCc2cc(Br)cc(S(=O)(=O)N3CCCC(C(=O)Nc4ccc(OC)cc4OC)C3)c21 (stereo unspecified)	7%	89µM*	-41%	i	i	i
Cc1ccccc1Nc1nn2c(=O)c3ccc(C(=O)NCc4cccs4)cc3nc2s1	-2%	-1%	-7%	i	i	i
Cc1cc(-c2cc(O)ccc2Cl)cc2nnc(Nc3ccc(OCCN4CCCC4)cc3)nc12	x	20µM*	0%	x	x	x
CC(C)(O)c1ccc2c(c1)C(O)C[C@H]1[C@](C)(C(=O)O)CCC[C@]21C (stereo partly specified)	x	-8%[29.8 µM]	-1%[53.3 µM]	x	x	x
COCCOC(=O)N1CCN(S(=O)(=O)c2cc(F)c(Oc3ccc(Cl)cc3)c(F)c2)C(C(=O)NO)C1 (stereo unspecified)	x	7%	x	x	x	x
c1ccc(-c2nc(NCc3ccc(-c4cccnc4)cc3)c3ccccc3n2)cc1	x	2%[57.5 µM]	x	x	x	x
